Where “and” joins values, the source holds several entries; their conditions need not be identical. Identical values can stand only once.

The assay relates to HT29 sg-Ctrl (RNF43 wildtype). The assay can be described thus: cell viability activity relative to DMSO (negative = inhibition); higher = more viable cells (less growth inhibition). The conditions noted are these: 5 µM; 96 h. The method, then:
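Broad Repurposing Library primary screen at a single dose of 5 uM. HT29 sg-Ctrl and HT29 RNF43 G659fs CRISPR-edited isogenic cells were seeded at 2500 cells/well in 384-well plates in duplicate and treated for 96 h. Viability was read by CellTiter-Glo and reported as % activity relative to DMSO, with MG132 as the positive control (negative = growth inhibition).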
For `CNC(=O)c1c(F)cccc1Nc1nc(Nc2cc3c(cc2OC)CCN3C(=O)CN(C)C)nc2[nH]ccc12`, the cell viability activity is -35%.

For `Cc1nc(C#Cc2ccnc(Cl)c2)c(C)n1-c1ccc(OC(F)(F)F)cc1`, the cell viability activity was -18.5%.

Turning to `Cc1ncc(NC(=O)c2ccc(CN3CCN(C)CC3)c(C(F)(F)F)c2)cc1Nc1nccc(-c2cccnc2)n1`, the cell viability activity is -49%.

Take `CC1(C)CC(=O)c2c(C(F)(F)F)nn(-c3ccc(C(N)=O)c(N[C@H]4CC[C@H](OC(=O)CN)CC4)c3)c2C1`: the cell viability activity was -84.8% and -87.4% and -83.8%.

For the compound `Cn1c(=O)n(-c2ccc(C(C)(C)C#N)cc2)c2c3cc(-c4cnc5ccccc5c4)ccc3ncc21`, the cell viability activity was -44.1%.

As to `COc1cc2c(cc1OC)-c1cc3nc4ccccc4nc3n1C(C)(C)C2`, the cell viability activity was -78.1%.

In the case of `CCOC(=O)CCNc1cc(N2CCc3ccccc3CC2)nc(-c2ccccn2)n1`, the cell viability activity was -27.5%.

Turning to `CC(C)OC(=O)OCOP(=O)(CO[C@H](C)Cn1cnc2c(N)ncnc21)OCOC(=O)OC(C)C`, the cell viability activity was -48.3%.

Take `CCCOc1ccc2[nH]c(NC(=O)OC)nc2c1`: the cell viability activity was -55.8%.

Take `CC(C)(C)c1cnc(CSc2cnc(NC(=O)C3CCNCC3)s2)o1`: the cell viability activity is -81.8%.

On to `CC[C@H](CC#N)OC(=O)N[C@@H](C)c1cccc(NC(=O)Nc2ccc(-c3cnco3)c(OC)c2)c1`, for which the cell viability activity was -55.9%.

Consider `CCN(CC)CCN(Cc1ccc(-c2ccc(C(F)(F)F)cc2)cc1)C(=O)Cn1c(SCc2ccc(F)cc2)nc(=O)c2c1CCC2`, for which the cell viability activity was -96.7%.

As to `CN(C)C/C=C/C(=O)Nc1ccc(C(=O)Nc2cccc(Nc3ncc(Cl)c(-c4c[nH]c5ccccc45)n3)c2)cc1`, the cell viability activity was -86.4%.

Regarding `Oc1c(Cl)cc(Cl)c(Cl)c1Cc1c(O)c(Cl)cc(Cl)c1Cl`, the cell viability activity is -40.9%.

On to `CCCS(=O)(=O)Nc1ccc(F)c(C(=O)c2c[nH]c3ncc(-c4ccc(Cl)cc4)cc23)c1F`, for which the cell viability activity was -47.2%.

As for `Cn1c(=O)c(F)c(Nc2ccc(I)cc2F)c2c(=O)n(C[C@@H](O)CO)cnc21`, the cell viability activity was -90.5%.

Take `C=CCNC1=C2C[C@@H](C)C[C@H](OC)[C@H](O)[C@@H](C)/C=C(\C)[C@H](OC(N)=O)[C@@H](OC)/C=C\C=C(/C)C(=O)NC(=CC1=O)C2=O`: the cell viability activity was -83.4%.

Consider `Clc1cc(Cl)c(OCC#CI)cc1Cl`, for which the cell viability activity is -23.2%.

Turning to `COc1cccc2c1C(=O)c1c(O)c3c(c(O)c1C2=O)C[C@@](O)(C(=O)CO)C[C@@H]3O[C@H]1C[C@H](N)[C@H](O)[C@H](C)O1`, the cell viability activity was -89.6% and -89.8% and -68.3%.

Consider `Cc1nnc(C[C@@H]2C=C(c3ccc(Cl)cc3)c3ccccc3-n3c(C)nnc32)o1`, for which the cell viability activity was -64.7%.

For `O=C(c1ccc(F)c(F)c1Nc1ccc(I)cc1F)N1CC(O)([C@@H]2CCCCN2)C1`, the cell viability activity was -88.9%.

Take `CC(C)=CCC/C(C)=C/CC/C(C)=C/CSc1ccccc1C(N)=O`: the cell viability activity is -6.13%.

Consider `CC[C@@]1(O)C(=O)OCc2c1cc1n(c2=O)Cc2c-1nc1cc(F)c(C)c3c1c2[C@@H](N)CC3`, for which the cell viability activity is -90.4%.

Take `N#Cc1ccc(COC[C@H]2O[C@@H](n3c(NCc4ccc(Cl)c(Cl)c4)nc4c(N)ncnc43)[C@H](O)[C@@H]2O)cc1`: the cell viability activity was -31.3%.

In the case of `CNCCn1c(=O)c2cc(OC)c(OC)cc2c2cnc3cc4c(cc3c21)OCO4`, the cell viability activity is -86.6%.

For `Clc1ccccc1CNCC1CCC(CNCc2ccccc2Cl)CC1` (stereo not drawn), the cell viability activity is -19.9%.

For the compound `CC[C@H](C)[C@@H]([C@@H](CC(=O)N1CCC[C@H]1[C@H](OC)[C@@H](C)C(=O)N[C@@H](Cc1ccccc1)c1nccs1)OC)N(C)C(=O)[C@@H](NC(=O)[C@H](C(C)C)N(C)C)C(C)C`, the cell viability activity was -43%.

Turning to `CN1CCN(Cc2ccc(Nc3ncc(Cl)c(Nc4ccccc4S(=O)(=O)N(C)C)n3)cc2)CC1`, the cell viability activity is -96.1%.

Turning to `Cn1cc(-c2ccc(S(=O)(=O)n3ccc(/C=C/C(=O)Nc4ccccc4N)c3)cc2)cn1`, the cell viability activity was -63.3%.

As for `Cc1c(C(=O)Nc2ccc(N3CCC(N4CCOCC4)CC3)c(C#N)c2)cnn1-c1ccc(Cl)cc1`, the cell viability activity was -33.4%.

As to `CN(C)CCN1C(=O)c2cccc3cc(N)cc(c23)C1=O`, the cell viability activity is -47.7%.

Take `CC(C)(C)c1ccc(C(=O)CCCN2CCC(OC(c3ccccc3)c3ccccc3)CC2)cc1`: the cell viability activity was -92.1%.

Consider `OCCCNc1cc(-c2ccnc(Nc3cccc(Cl)c3)n2)ccn1`, for which the cell viability activity is -86%.

`CN[C@H](C(=O)N[C@H](C(=O)N(C)[C@H](/C=C(\C)C(=O)O)C(C)C)C(C)(C)C)C(C)(C)c1ccccc1`: the cell viability activity was -33.2%.

Regarding `CCS(=O)(=O)Nc1ccc2[nH]c(O)c(C(=Nc3ccc(CN4CCCCC4)cc3)c3ccccc3)c2c1`, the cell viability activity was -75.4%.

For `COc1cc([C@@H]2c3cc4c(cc3[C@@H](O[C@@H]3O[C@@H]5CO[C@@H](c6cccs6)O[C@H]5[C@H](O)[C@H]3O)[C@H]3COC(=O)[C@H]23)OCO4)cc(OC)c1O`, the cell viability activity was -90.9% and -80.9%.

For `COC(=O)Nc1nc2ccc(SC(C)C)cc2[nH]1`, the cell viability activity is -5.83%.

Consider `OC[C@H]1O[C@@H](Oc2cc(O)cc(/C=C/c3ccc(O)cc3)c2)[C@H](O)[C@@H](O)[C@@H]1O`, for which the cell viability activity is -36%.

The values are drawn from the supplement of paper PMC9177965.
